This is an account of results in PubChem BioAssay (EPA / NIEHS).

Records with an inconclusive call do not appear. Active and inactive are the calls of the source. How the source made its calls, unless noted: active means hit-call score of the fitted dose curve at least 0.9, where 1 is the maximum; inactive means score below 0.9.

For the first assay, the target named is human Peroxisome Proliferator-activated Receptor alpha (PPARa), PPARA (gene 5465) (UniProt Q07869). As to the kind of experiment: ATG_PPARa_TRANS: Attagene TRANS-FACTORIAL HepG2 Assay for human Peroxisome Proliferator-activated Receptor alpha (PPARa) (AID 2283001; active means hit-call score of the fitted dose curve at least 0.9, where 1 is the maximum;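 on AC50: potency for gain of reporter signal over DMSO so agonist or activator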).
Chain of human Peroxisome Proliferator-activated Receptor alpha (PPARa), PPARA (gene 5465) (Q07869 whole entry, looked up): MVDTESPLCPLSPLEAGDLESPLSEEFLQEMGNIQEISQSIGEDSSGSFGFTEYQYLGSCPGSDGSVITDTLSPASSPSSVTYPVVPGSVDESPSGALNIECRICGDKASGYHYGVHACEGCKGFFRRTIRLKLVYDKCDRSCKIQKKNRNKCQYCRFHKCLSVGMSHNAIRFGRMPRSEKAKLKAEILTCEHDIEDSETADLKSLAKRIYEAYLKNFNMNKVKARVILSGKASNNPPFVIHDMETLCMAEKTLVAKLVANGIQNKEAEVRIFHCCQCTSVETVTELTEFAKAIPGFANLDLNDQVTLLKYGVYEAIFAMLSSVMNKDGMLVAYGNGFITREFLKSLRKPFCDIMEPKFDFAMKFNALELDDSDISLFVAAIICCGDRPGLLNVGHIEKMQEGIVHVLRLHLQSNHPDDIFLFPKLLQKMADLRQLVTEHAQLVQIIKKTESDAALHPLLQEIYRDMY
Settings: not given
The procedure, abridged: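 HepG2 cells transiently transfected with multiplexed GAL4-UAS reporters driven by exogenous chimeric NR-Gal4 proteins; reporter mRNA measured after 24 h dosing. Read-out by RT-PCR, 6-FAM labelling, HpaI digestion and capillary electrophoresis; gain of signal versus DMSO.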
`Oc1ccccc1O`: the call was inactive.
With `CC1=C(C)S(=O)(=O)CCS1(=O)=O`, the result was inactive.
For the compound `CC(C)(O)c1ccc(CNC(=O)c2cccnc2Oc2ccc(F)cc2)cc1`, the call was inactive.
For `CC(C)COC(=O)CCCCC(=O)OCC(C)C`, the result was inactive.
Still for that read-out and setting: the same measure for `COc1ccc(C(=O)Nc2nc3ccccc3c(NCc3ccccc3)c2C#N)cc1`: “inactive”.
Turning to `C/C=C/c1ccc(OC)cc1`, the compound was classed as inactive.
As for `O=C(O)CN(CC(=O)O)CC(=O)O`, the compound was classed as inactive.
Turning to `O=NO`, the result was inactive.
As for `CCCC[C@H]1CN(CC2CCOCC2)C(=O)OC12CCN(C1(C)CCN(C(=O)c3c(C)ncnc3C)CC1)CC2`, the result was inactive.
Still for that read-out and setting: with `Oc1ccc(O)cc1` the entry was “inactive”; with `O=C(O)c1cccnc1`, “inactive”.
With `CCCCc1nc2cccnc2n1Cc1ccc(-c2ccccc2-c2nnn[nH]2)cc1`, the compound was called inactive.
As to `CCCCCCCCCCCCCCOS(=O)(=O)O`, the concentration at half-maximal activity (AC50) was 5.1 µM (active).
Consider `CCc1nc(N)nc(N)c1-c1ccc(Cl)cc1`, for which the compound was classed as inactive.
Regarding `COC(=O)[C@H]1[C@H]2C[C@@H]3c4[nH]c5cc(OC)ccc5c4CCN3C[C@H]2C[C@@H](OC(=O)c2cc(OC)c(OC)c(OC)c2)[C@@H]1OC`, the outcome was inactive.
As for `CCCCCCC(CCCCCCCCCCC(=O)OCC(COC(C)=O)OC(C)=O)OC(C)=O` (configuration not stated), the concentration at half-maximal activity (AC50) was 13.8 µM (active).
`O=C1c2c(O)cccc2Cc2cccc(O)c21`: the call was inactive.
As for `CCCCOC(=O)CCCCC(=O)OCCCC`, the outcome was inactive.
The same measure, in the same setting: the same measure for `CN(C)CCCN1c2ccccc2Sc2ccc(Cl)cc21`: “inactive”.
Take `O=C(Oc1ccccc1)c1cccc(C(=O)Oc2ccccc2)c1`: the call was inactive.

A further assay deals with human Peroxisome Proliferator-activated Receptor delta (PPARd), PPARD (gene 5467) (UniProt Q03181). As to the kind of experiment: ATG_PPARd_TRANS: Attagene TRANS-FACTORIAL HepG2 Assay for human Peroxisome Proliferator-activated Receptor delta (PPARd) (AID 2283002; active means hit-call score of the fitted dose curve at least 0.9, where 1 is the maximum).
Chain of human Peroxisome Proliferator-activated Receptor delta (PPARd), PPARD (gene 5467) (Q03181 whole entry, looked up): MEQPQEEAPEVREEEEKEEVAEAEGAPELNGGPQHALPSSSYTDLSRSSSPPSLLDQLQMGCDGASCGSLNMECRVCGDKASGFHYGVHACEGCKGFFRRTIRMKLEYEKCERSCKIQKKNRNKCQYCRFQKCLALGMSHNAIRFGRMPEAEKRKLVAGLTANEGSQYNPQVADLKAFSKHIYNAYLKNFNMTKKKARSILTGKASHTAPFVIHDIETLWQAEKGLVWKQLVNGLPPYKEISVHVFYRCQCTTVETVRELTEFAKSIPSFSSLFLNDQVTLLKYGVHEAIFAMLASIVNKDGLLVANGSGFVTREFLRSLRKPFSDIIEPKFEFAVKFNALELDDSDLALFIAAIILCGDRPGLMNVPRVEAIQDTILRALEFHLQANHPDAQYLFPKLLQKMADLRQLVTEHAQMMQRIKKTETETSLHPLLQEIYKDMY
Settings: not given
The procedure, abridged:
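HepG2 cells transiently transfected with GAL4-UAS multiplexed reporter units driven by exogenous chimeric NR-GAL4 proteins; 24 h compound exposure. Reporter mRNA measured by RT-PCR, 6-FAM primer extension, HpaI digestion and capillary electrophoresis; gain of signal fitted relative to DMSO.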
`C/C=C/c1ccc(OC)cc1`: the compound was called inactive.
On the same count and under the same terms, with `Cc1cc(SC2=C(O)C[C@@](CCc3ccc(N)cc3)(C(C)C)OC2=O)c(C(C)(C)C)cc1CO` the entry was “inactive”; with `CCCCOC(=O)CCCCC(=O)OCCCC`, “inactive”.

Read-out in the next assay: Intercellular Adhesion Molecule 1 (ICAM1), ICAM1 (gene 3383)
As to the kind of experiment: BSK_3C_ICAM1: BioMAP Diversity Plus: 3C Assay for Intercellular Adhesion Molecule 1 (ICAM1) Biomarker Activity (AID 2283003). As to conditions: primary human endothelial cells (HUVEC); actives raise or lower the signal. An outline of the steps: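 ICAM-1 levels measured by ELISA after HUVEC cultures in the 3C system had been dosed for 24 h. Gain or loss of signal relative to DMSO was fitted in both directions.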
For `CCCCC(CC)COP(=O)(OCC(CC)CCCC)OCC(CC)CCCC` (configuration not stated), the outcome was inactive.
The same measure, in the same setting: with `Oc1ccccc1O` the entry was “inactive”.
As to `CC1=C(C)S(=O)(=O)CCS1(=O)=O`, the outcome was inactive.
As to `CC(C)(O)c1ccc(CNC(=O)c2cccnc2Oc2ccc(F)cc2)cc1`, the outcome was inactive.
The same measure, in the same setting: with `COC(=O)CCC(=O)OC` the entry was “inactive”; with `CC(C)COC(=O)CCCCC(=O)OCC(C)C`, “inactive”.
Same read-out and setting: the same measure for `COc1ccc(C(=O)Nc2nc3ccccc3c(NCc3ccccc3)c2C#N)cc1`: “inactive”.
On the same count and under the same terms, with `O=C1O[C@H]([C@H](O)CO)C(O)=C1O` the entry was “inactive”; with `C/C=C/c1ccc(OC)cc1`, “inactive”; with `O=C(O)CN(CC(=O)O)CC(=O)O`, “inactive”.
For the compound `O=NO`, the result was inactive.
As to `CO[C@@H]1COCC[C@@H]1N[C@@H]1CC[C@@](C(=O)N2CCc3ncc(C(F)(F)F)cc3C2)(C(C)C)C1`, the result was inactive.
As to `CCCC[C@H]1CN(CC2CCOCC2)C(=O)OC12CCN(C1(C)CCN(C(=O)c3c(C)ncnc3C)CC1)CC2`, the outcome was inactive.
On to `CCc1cc(C2=C(C(=O)O)N(c3ccccc3C(F)(F)F)S(=O)(=O)c3ccccc32)cc2c1OCO2`, for which the outcome was inactive.
The same measure, in the same setting: the same measure for `Oc1ccc(O)cc1`: “inactive”.
Same read-out and setting: with `Cc1cc(SC2=C(O)C[C@@](CCc3ccc(N)cc3)(C(C)C)OC2=O)c(C(C)(C)C)cc1CO` the entry was “inactive”; with `CN(C)CCCN(C)CCCN(C)C`, “inactive”; with `O=C(O)c1cccnc1`, “inactive”.
Still for that read-out and setting: with `CCCCCCCCCC[N+](C)(C)[O-]` the entry was “inactive”; with `CCCCc1nc2cccnc2n1Cc1ccc(-c2ccccc2-c2nnn[nH]2)cc1`, “inactive”.
In the case of `CC1(C)C(=O)NC(=O)N1CO`, the outcome was inactive.
The same measure, in the same setting: the same measure for `CCCCCCCCCCCCCCOS(=O)(=O)O`: “inactive”; for `CCc1nc(N)nc(N)c1-c1ccc(Cl)cc1`: “inactive”; for `COC(=O)[C@H]1[C@H]2C[C@@H]3c4[nH]c5cc(OC)ccc5c4CCN3C[C@H]2C[C@@H](OC(=O)c2cc(OC)c(OC)c(OC)c2)[C@@H]1OC`: “inactive”.
With `CCCCCCC(CCCCCCCCCCC(=O)OCC(COC(C)=O)OC(C)=O)OC(C)=O` (configuration not stated), the result was inactive.
For the compound `COC(=O)CCCC(=O)OC`, the result was inactive.
The same measure, in the same setting: the same measure for `O=C1c2c(O)cccc2Cc2cccc(O)c21`: “inactive”; for `CCCCOC(=O)CCCCC(=O)OCCCC`: “inactive”.
The same measure, in the same setting: with `O=C(Oc1ccccc1)c1cccc(C(=O)Oc2ccccc2)c1` the entry was “inactive”.
